Vaccinia mCherry – qHTS for Stage-Specific Inhibitors of Vaccinia Orthopoxvirus: mCherry Reporter Primary qHTS; Vaccinia virus mCherry reporter infection, fluorescence; Potency, µM (highest dose often 36.5 µM), inactives show at the highest dose activity change, negative = inhibition, actives largely listed as inhibitors; 0.63% of 310,000 active; AID 720579, 2013; calls by dose curve; tested in A549 cells; further: potency means the concentration at half of the fitted maximal effect; nearly all actives have a fitted effect of over 35% in size
HCMV antiviral – qHTS Assay for inhibitors of the human cytomegalovirus (HCMV); activity change, negative = inhibition, % at 57.5 µM; 4.5% of 410,000 active; HFF cells, HCMV-luciferase reporter, 72 h; hits give low values; AID 1259415, 2018; in the data active means activity change below about -60%; inconclusive means no clear call, values can overlap the other calls; inactive means above about -39%
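Two compound doses tested in HFFs infected with HCMV-luciferase, MOI 1 PFU/cell, 72 h at 37C. Lysate luminescence read with OneGlo; data normalized against buffer-only and 10uM Salinomycin inhibitor controls.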
FMDV inh – High Throughput Screening for Foot and Mouth Disease Virus Antivirals | FMDV antiviral cell-based qHTS | Potency, µM (top dose mostly 57.9 µM), for inactives: top-dose activity change, negative = inhibition, actives largely listed as inhibitors | 1.2% of 410,000 active | AID 1159524, 2015; calls by dose curve; tested in HEK293T cells; further: read-out not given here; potency means the concentration at half of the fitted maximal effect; nearly all actives have a fitted effect of over 45% in size
VACV Venus inh – qHTS for Stage-Specific Inhibitors of Vaccinia Orthopoxvirus: Venus Reporter Primary qHTS. Vaccinia virus Venus reporter expression, fluorescence. Potency, µM (series often up to 36.5 µM), inactives show at the top dose activity change, negative = inhibition, actives largely listed as inhibitors. 0.46% of 330,000 active; calls by dose curve; tested in A549 cells; further: potency means the concentration at half of the fitted maximal effect; nearly all actives have a fitted effect of over 30% in size
HCV inh – qHTS Assay for Inhibitors of Hepatitis C Virus (HCV). Huh7.5.1 HCVcc-Cre infection, luciferase reporter, 44 h. Potency, µM (top dose mostly 41.8 µM), inactives show at the highest dose activity change, negative = inhibition, usual class: inhibitors. 3.4% of 340,000 active; further: potency means the concentration at half of the fitted maximal effect
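Whole-lifecycle infectious HCVcc-Cre system; cells 1,000/well, compound then virus (~0.5 moi) added 4 h after plating, 44 h culture. Luciferase read 15 sec following 15 min substrate incubation, room temp.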
Giardia FBPA inh – qHTS Assay for Inhibitors of Fructose-1,6-bisphosphate Aldolase from Giardia Lamblia; Potency, µM (highest dose often 59.6 µM), inactives show at the top dose activity, negative = inhibition, usual class: inhibitors; 0.71% of 290,000 active; A8B2U2; AID 2451, 2010; purified Giardia FBPA; further: potency means the concentration at half of the fitted maximal effect; nearly all actives have a fitted effect of over 55% in size
Target sequence (A8B2U2 whole entry, looked up): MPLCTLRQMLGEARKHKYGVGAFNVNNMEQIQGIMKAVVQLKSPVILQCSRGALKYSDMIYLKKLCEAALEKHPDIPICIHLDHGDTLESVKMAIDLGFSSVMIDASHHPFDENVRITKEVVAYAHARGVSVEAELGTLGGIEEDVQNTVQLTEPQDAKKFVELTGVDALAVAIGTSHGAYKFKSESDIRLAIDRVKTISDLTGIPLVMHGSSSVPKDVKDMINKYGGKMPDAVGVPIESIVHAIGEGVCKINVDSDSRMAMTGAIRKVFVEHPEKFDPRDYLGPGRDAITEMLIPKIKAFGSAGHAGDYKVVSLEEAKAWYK
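40 nM FBPA preincubated 10 min at RT with compound (up to 57.5 uM final), then substrate plus GAPDH/TPI/NAD/arsenate coupling and diaphorase/resazurin added. Fluorescence read after 20 min at RT, 525/598 nm.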
* hit, by the source's call; i = inactive; u = inconclusive; x = no result shown; [ ] = remark or other dose. Compounds with a hit are over-represented: about 7.5% of the library has one in this group of screens. Unless noted, the call rests on the fitted dose curve; in most records, active means well fitted curve in the direction sought with a large enough effect; inconclusive means small, poorly fitted or top-dose-only effect, or another doubt; inactive means no such curve, though single readings can be large; an effect the other way counts as inactive or inconclusive. On the % scale 0 is the no-effect control and ±100 the full control effect.

SMILES	Vaccinia mCherry	HCMV antiviral	FMDV inh	VACV Venus inh	HCV inh	Giardia FBPA inh
O=C(CCl)N(c1ccccc1)C1CCCCC1	u	-113*	u	u	4µM*	u
O=C(C1CCCCCC1)N1CC[C@@H](N2CCC(O)CC2)[C@H](O)C1	i	49	-4%	-7%	-11%	5%
O=C(c1ccc(S(=O)(=O)Nc2ccc(F)cc2)cc1)N1CCN(C(=O)c2ccco2)CC1	-5%	-69*	0%	-29%	-20%	6%
O=S(=O)(c1ccc(Cl)cc1)N1CCN(Cc2ccc(O)c3ncccc23)CC1	u	-98*	-16%	u	u	4%
OC(COC(c1ccc(Cl)cc1)c1ccc(Cl)cc1)CN1CCN(c2ccccn2)CC1 (stereo not given)	-7%	11	u	-31%	8.9µM*	-14%
Cc1cc(C)nc(-n2ncc3c2CC(c2cccc(Cl)c2)CC3=O)n1 (stereo not given)	10µM*	-89*	-14%	u	-10%	6%
O=C(Nc1nc(-c2ccccc2)cs1)Nc1ccc(F)cc1F	-27%	-75*	-8%	-12%	u	-1%
COc1ccc(NC(=O)c2oc3ccccc3c2NC(=O)COc2ccc(F)cc2)c(OC)c1	7%	0	-5%	8%	x	x
C(=NN1CCCCCC1)c1ccc2ccccc2n1	-28%	-92*	100µM*	-7%	-1%	x
COc1ccc(N2CCN(C(=O)CCn3cnc4onc(-c5ccc(F)cc5)c4c3=O)CC2)cc1	-19%	-8	-19%	-14%	x	x
Cc1nc(N)nc(N)c1/C=C/C(C)(C)c1ccc(Cl)cc1	u	-109*	u	3.5µM*	u	-10%
Cc1ccccc1NCc1ccc(O)c2ncccc12	u	-97*	u	u	u	-5%
CCc1cc(CC)c(/C=N/NC(N)=O)c(CC)c1	x	-24	-14%	x	11µM*	0%
Cc1ccc(C(=O)Nc2ccc3oc(-c4ccncc4)nc3c2)c(Cl)c1	-2%	u	-22%	-13%	x	x
C=C(C)C(=O)N1CC2(CC(c3cccc(NC(=O)/C(C)=C\C)c3)=NO2)C[C@H]1C(N)=O (stereo not given in full)	-11%	15	-1%	-8%	33%	7%
CN(CCN1CCOCC1)Cc1nc(-c2ccccc2)no1	x	32	6%	x	22%	-2%
CCOC(=O)c1ccccc1NC(=O)COC(=O)C1CCN(S(=O)(=O)c2ccccc2C(=O)OC)CC1	-9%	-14	-12%	2%	1%[8.37 µM]	x
COc1ccc(-n2ncc(N(C)n3cccc3)c(Cl)c2=O)cc1	x	79	22%	-2%	13%	-1%
O=S(=O)(NC1CCc2ccccc21)c1ccc(S(=O)(=O)N2CCCC2)cc1 (stereo not given)	-25%	5	x	-17%	11µM*	2%
COc1cc(/C=N/NC(=O)c2ccc(O)cc2)ccc1Oc1ccc([N+](=O)[O-])cn1	i	-62*	-20%	-8%	u	1%
COc1ccc2[nH]cc(/C=C/C(=O)c3ccccc3)c2c1	u	3	60%	u	10µM*	-9%
O=C1CC(c2cccc(Br)c2)c2cc3c(cc2N1)CCC3 (stereo not given)	u	-65*	u	u	u	1%
CCc1ccc(NC(=O)c2ccc(F)c(S(=O)(=O)N3CCc4ccccc4C3)c2)cc1	u	-68*	-30%	u	x	x
CC1SC(c2ccc(F)cc2)N(CCc2ccccc2)C1=O (stereo not given)	i	-2	11%	-15%	1%	-6%
c1ccc(C2=NNC(=NC3CC3)SC2)cc1	i	1	x	-8%	1%	-24%
SMILES	Vaccinia mCherry	HCMV antiviral	FMDV inh	VACV Venus inh	HCV inh	Giardia FBPA inh
COc1cc(CN2CC(=O)N(c3cccc(Cl)c3C)C2=S)cc(OC)c1OC	x	-63*	u	x	-20%	4%
COc1cc(/C=N/Nc2nc(-c3ccc(S(=O)(=O)N(C)C)cc3)cs2)ccc1O	x	-65*	35µM*	x	u	-12%
CC(C)(C)OC(=O)N1CCCC(C(=O)Nc2cccc(C(=O)NCCCCc3ccccc3)c2)C1 (stereo not given)	i	21	u	u	-18%[8.37 µM]	x
Cc1ccc2c(c1)nnn2C1CCN(S(=O)(=O)c2ccc3ccccc3c2)CC1	u	-64*	u	-26%	u	2%
O=C(CN1C(=O)C2CC=CCC2C1=O)NCC(=O)Nc1ccc(F)c(F)c1 (stereo not given)	x	-32	-8%	x	10%	x
COc1cc(C2CC(=O)Nc3cc(C)c(C)cc32)cc(OC)c1OC (stereo not given)	u	-1	-11%	-19%	u	3%
CC1Cc2cc(S(=O)(=O)CCC(=O)Nc3ccc(OC(F)(F)F)cc3)ccc2N1C(=O)C1CC1 (stereo not given)	-22%	u	u	-27%	x	x
COC(CNC(=O)C1CCCN1C(=O)OCc1ccccc1)OC (stereo not given)	i	-5	-7%	-14%	7%	2%
COc1ccc(N2CCN(C(=O)c3ccc(C)c(NC(=O)C4=C(C)OCCS4)c3)CC2)cc1	-25%[7.34 µM]	-17	-10%	-6%[7.34 µM]	5%	x
COc1cc(C(=O)Nc2c(C)cc(C)cc2C)c([N+](=O)[O-])cc1OC	-8%	-11	-6%	1%	u	3%
O=C(Nc1ccc(Cl)cc1)Nc1csc([N+](=O)[O-])c1	u	-103*	0%	u	u	-10%
COC(=O)N1C/C=C\C(c2ccc(OC)cc2)N(Cc2ccc(F)cc2)C(=O)C1 (stereo not given)	-19%	-7	-26%	-22%	17%	-1%
COc1cc2c(cc1OC)CN(c1nc(-c3cccnc3)nc3ccccc13)CC2	-25%	-36	16µM*	-30%	14µM*	-11%
O=C(Nc1ccc(Cl)cc1)Nc1cc([N+](=O)[O-])ccc1F	-3%	-79*	-9%	-10%	-2%	0%
CCc1ccc(OCc2cc(=O)n3c4c(sc3n2)CCCC4)cc1	-6%	-1	49%	-12%	x	x
NC(=O)C[C@H](N)c1cn([C@@H](CC(N)=O)C(=O)N2CCNCC2)nn1	i	-60*	-11%	-3%	27%	x
Cc1ccc(-c2nnc(-c3ccc(NC(=O)Cc4cccs4)cc3)o2)cc1	-9%	-85*	44%	-13%	u	2%
CCOC(=O)c1c(NC(=O)CSc2nc3cccnc3n2C)sc(C(C)=O)c1C	-10%	x	28µM*	-4%	u	5%

High-throughput results (PubChem)
